Compounds with a hit are over-represented: about 3.5% of the library has one in this group of screens.
FBW7 activator: human FBW7 E3 ligase activation, primary screen; Q969H0; AlphaScreen FBW7–phospho-cyclin E peptide binding, activator screen; hit rate 0.13% among 650,000; normalized activity (activation), % at 26.1 µM; in the data active means normalized activity above about 1.9%;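 further: purified mutant Fbw7 with reduced substrate affinity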
MITF primary: human MITF inhibition, primary screen. O75030. hit rate 0.91% among 650,000. AID 1259374. inhibition, % at 2.6 µM. AlphaScreen MITF homodimerization, bead proximity signal; in the data active means inhibition above about 50%;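 further: 0% = vehicle wells with protein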
TEAD-YAP inh: TEAD-YAP interaction inhibition; HEK-TIYL cells, TEAD-Gal4/YAP UAS-luciferase luminescence; inhibition, % at 9.12 µM; hit rate 1.4% among 640,000; in the data active means inhibition above about 32%;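 further: 0% = median of test compound wells and 100% = reference inhibitor wells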
GPR151 activ: activates the human receptor GPR151 | PathHunter beta-arrestin GPR151 cells, luminescence | Q8TDV0 | hit rate 1% among 650,000 | activation, % at 11.2 µM; in the data active means activation above about 4.9%;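 further: 0% = median of compound wells and 100% = cells with positive control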
GPR151 conf act: confirmation of human GPR151 activators. shares compounds with GPR151 activ. 6,700 tested, under 10 active. activation, % at 11.2 µM. GPR151 PathHunter beta-arrestin cells, luminescence, 90 min; % of EA-reagent control over plate median. AID 1508609;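 active means mean percent activation across replicates above the confirmation screen cutoff of 4.91%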
GPR119 ag: GPR119 activation, counter-screen for GPR151 activators; shares compounds with GPR151 activ; GPR119 PathHunter beta-arrestin cells, luminescence, 90 min; 0 = compound-well median, 100 = enzyme-acceptor control; activation, % at 11.2 µM; hit rate 0.3% among 6,700; AID 1508611;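 active means mean percent activation in the counterscreen above 29.09%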;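 further: counterscreen on off-target GPR119 to flag nonselective hits from the GPR151 activator screen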
Target sequence (Q8TDV5 whole entry, looked up): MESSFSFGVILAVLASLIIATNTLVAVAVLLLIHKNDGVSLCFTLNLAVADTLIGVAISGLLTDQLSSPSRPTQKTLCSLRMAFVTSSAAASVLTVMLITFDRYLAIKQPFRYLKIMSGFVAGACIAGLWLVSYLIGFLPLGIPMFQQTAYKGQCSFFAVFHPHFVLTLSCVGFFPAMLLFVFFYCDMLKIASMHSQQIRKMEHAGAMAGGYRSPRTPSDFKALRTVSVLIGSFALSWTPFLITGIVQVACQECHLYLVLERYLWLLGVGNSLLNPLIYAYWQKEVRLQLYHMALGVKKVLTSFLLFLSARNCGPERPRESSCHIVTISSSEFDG
Active calls of the source: *; . = no result shown; ! = not confirmed by another sample.

SMILES	FBW7 activator	MITF primary	TEAD-YAP inh	GPR151 activ	GPR151 conf act	GPR119 ag
CCCCOc1ccc(C2C3=C(CC(C)(C)CC3=O)Nc3ccccc3N2C(=O)CC)cc1 (stereo unspecified)	0	-9	5	6.7*	1	10
CC(C)=CCN1CCN(Cc2ccc3nonc3c2)CC1CCO (stereo unspecified)	0	3	3	5.4*	-1	-20
O=C(OCc1nc2ccccc2s1)C1CCN(C2=NS(=O)(=O)c3ccccc32)CC1	0	7	-6	5.6*	1	12
COc1ccc(-c2cc(C(F)(F)F)n3nc(C(=O)Nc4ccccc4C(F)(F)F)c(Cl)c3n2)cc1OC	0	2	-24	6.0*	0	9
COc1cccc(C(c2sc3nc(C)nn3c2O)N2CC(C)OC(C)C2)c1 (stereo unspecified)	0	1	5	2	.	.
Cc1cc(OCCCNCCN)ccc1C(C)C	0	-2	-2	-2	.	.
CC(=O)N1CCN(c2nc(CN3CCCCC3C)nc3ccccc23)CC1 (stereo unspecified)	0	6	2	1	.	.
COCCNc1nc(SCC(=O)NCCc2ccc(S(N)(=O)=O)cc2)nc2ccccc12	0	3	0	4.9*	-1	-12
COCCCNC(=O)NC(CCC(C)C)c1c(-n2cccc2)sc2c1CCN(C)C2 (stereo unspecified)	0	-2	10	8.2*	0	-5
O=c1c(-c2ccccc2)c(N2CCN(c3ccccc3F)CC2)c1=O	0	2	-8	0	.	.
CCN(c1ccccc1)S(=O)(=O)c1nnc(NC(=O)c2ccccc2OC)s1	0	-9	3	5.0*	1	5
CCCc1ccc(OCCCC(=O)Nc2nnc(COC)s2)cc1	0	5	-5	6.9*	0	-4
Cc1ccc(S(=O)(=O)Nc2ccc(Cl)c([N+](=O)[O-])c2)cc1	0	12	-9	6.3*	-1	2
CC(=O)c1ccc(NC(=O)C(Cc2ccccc2)n2cccc2)cc1 (stereo unspecified)	0	7	5	5.2*	-1	6
Cn1c2c(c(=O)n(C)c1=O)CN(CCN1CCN(c3ccccc3)CC1)CN2	0	3	-1	0	.	.
S=c1[nH]nc(-c2ccccc2)n1/N=C/C=C/c1ccco1	0	1	-4	1	.	.
COc1cccc(NC(=O)c2sc3nc(C)[nH]c(=O)c3c2C)c1	0	16	-6	-2	.	.
Cc1ccc(OCC(=O)N(C)C2CCCCC2)cc1C	0	-5	-73	5.0*	-1	7
O=C(N[C@H]1C[C@H]2C(=O)N[C@@H](CO)C(=O)N2C1)OCc1ccccc1	0	18	-3	-1	.	.
CCc1ccc(NC(=O)C2CC2c2ccccc2)cc1 (stereo unspecified)	0	-9	-49	1	.	.
O=C(Nc1nc(-c2nc3ccccc3s2)cs1)c1ccc(S(=O)(=O)N2CCCc3ccccc32)cc1	0	1	-20	0	.	.
COc1ccc(-n2c(C)ccc2C)cc1	0	-1	3	3	.	.
Cc1ccc(-c2ccc(SCC(=O)N3CCCC3)nn2)cc1	0	-9	-19	6.0*	0	10
CCN1CCN(CC(O)COC(c2ccccc2)c2ccccc2)CC1 (stereo unspecified)	0	-20	1	2	.	.
COc1cc(-c2c(C#N)c(N)nc3sc(C#N)c(N)c23)cc(OC)c1OC	0	1	-14	11*	0	3
SMILES	FBW7 activator	MITF primary	TEAD-YAP inh	GPR151 activ	GPR151 conf act	GPR119 ag
CC1=C(C(=O)Nc2nc3ccccc3s2)C(c2ccc(Br)cc2)C2=C(CC(C)(C)CC2=O)N1 (stereo unspecified)	0	-13	2	0	.	.
COc1ccc(C(=O)N/N=C/c2ccc(O)c(O)c2)cc1Br	0	-18	-13	-1	.	.
Cc1sc2nc(CSc3nnc(-c4ccncc4)n3C)[nH]c(=O)c2c1C	0	3	2	0	.	.
COc1cc(/C=N/NC(=O)c2cccc(Cn3cccn3)c2)ccc1O	0	-14	-27	-1	.	.
COc1ccc(-c2noc(CCC(=O)Nc3ccc(C)c(C)c3)n2)cc1	0	8	-2	5.2*	2	7
CCS(=O)(=O)N1CCN(S(=O)(=O)c2ccccc2[N+](=O)[O-])CC1	0	4	9	2	.	.
O=C(NN=C1CCCC1)c1cc2ccccc2cc1O	0	-7	3	-1	.	.
CSc1ncc(CN2CCCC(N3CCN(c4ccccc4)CC3)C2)cn1 (stereo unspecified)	0	12	-2	8.8*	-1	-6
O=C(C1CCN(S(=O)(=O)c2ccccc2)CC1)N1CCCC2CCCCC21 (stereo unspecified)	0	11	4	6.2*	1	5
CCCCN(C)c1nc(N)c([N+](=O)[O-])c(N2CCOCC2)n1	0	0	2	5	.	.
CCOc1ccc(NC(=O)CSc2nc(NCCc3ccccc3)c3ccccc3n2)cc1	0	4	3	6.0*	0	7
COc1ccccc1OCC(=O)Nc1nccs1	0	4	15	-8	.	.
Cc1nc2sc(C(=O)Nc3cccc(C(F)(F)F)c3)c(C)c2c(=O)[nH]1	0	11	2	6.5*	1	-4
COc1ccccc1-c1nnc(NC(=O)CSC2=NCCS2)s1	0	4	-7	5.6*	1	5
CC(NC(=O)C1CCCN(S(=O)(=O)c2cccc3cccnc23)C1)c1ccccc1 (stereo unspecified)	0	5	-1	-1	.	.
CCOc1cccc(CN2CCCCCC2)c1O	0	10	-1	0	.	.
COC(=O)c1ccccc1NC(=O)CN(c1ccc(F)c(Cl)c1)S(C)(=O)=O	0	8	5	13*	-2	31*
c1ccc(-c2cnc3ccc(NC4CCOCC4)nn23)cc1	-1	-5	23	0	.	.
O=C1/C(=C/c2ccc(-c3ccc(Cl)c(Cl)c3)o2)C=C(c2ccccc2)N1c1cccc(I)c1	0	-2	9	1	.	.
Cc1cc(=O)[nH]c2nnc(SCC(=O)NCc3ccc4c(c3)OCO4)n12	1	13	8	-2	.	.
O=C(NC(=S)NNc1ccccc1)c1cc2ccccc2oc1=O	0	17	8	5.5*	1	13
